Only some compounds are listed: those with a hit (about 9.4% of all), similar ones and a draw of the others.
ELG1 repair inh – inhibitors of ELG1-dependent DNA repair in HEK293T cells; HEK293T ELG1-luciferase reporter, luminescence, 16 h; DNA damage induced by 5-fluorouridine; Potency, µM (titrated, usually from 46.1 µM), most hits filed as inhibitors; 330,000 compounds, 2.3% hits; note: nearly all actives have a fitted effect of over 55% in size
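Step one: seed 2,000 cells per well. Step two: pin-transfer compound or DMSO alongside 5-fluorouridine. Step three: incubate 16 hr, 37 °C, 5% CO2. Step four: add ONE-Glo, wait 30 min, read luminescence.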
FLuc modulator – inhibits or activates purified firefly luciferase, miR-21 counter-screen; AID 588342; Potency, µM (top dose mostly 57.5 µM), actives largely listed as inhibitors; 360,000 compounds, 6.9% hits; purified FLuc, Km substrates, luminescence inhibition; note: nearly all actives have a fitted effect of over 55% in size
Target sequence (P08659 whole entry, looked up): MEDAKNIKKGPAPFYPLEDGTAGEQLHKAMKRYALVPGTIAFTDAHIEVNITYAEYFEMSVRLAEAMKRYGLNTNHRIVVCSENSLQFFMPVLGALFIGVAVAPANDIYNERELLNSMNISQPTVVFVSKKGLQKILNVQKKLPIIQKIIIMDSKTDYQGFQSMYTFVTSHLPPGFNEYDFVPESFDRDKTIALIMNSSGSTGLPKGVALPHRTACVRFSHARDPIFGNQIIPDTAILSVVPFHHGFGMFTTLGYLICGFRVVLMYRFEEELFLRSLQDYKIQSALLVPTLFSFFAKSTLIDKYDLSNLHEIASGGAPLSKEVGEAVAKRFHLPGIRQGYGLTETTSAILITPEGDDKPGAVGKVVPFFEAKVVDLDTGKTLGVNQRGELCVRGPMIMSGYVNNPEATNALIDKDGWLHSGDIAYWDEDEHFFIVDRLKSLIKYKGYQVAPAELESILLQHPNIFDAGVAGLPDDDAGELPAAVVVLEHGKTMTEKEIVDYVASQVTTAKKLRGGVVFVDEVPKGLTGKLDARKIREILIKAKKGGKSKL
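Purified P. pyralis luciferase, 10 nM final, with Km-level 10 uM D-luciferin and 10 uM ATP in 50 mM Tris acetate pH 7.5, 10 mM Mg acetate, 0.01% Tween-20, 0.05% BSA; 6-point qHTS titration about 60 µM downward; luminescence read.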
Rab9 promoter act – activates the Rab9 promoter. 320,000 compounds, 2.8% hits. Huh7 Rab9 promoter-luciferase reporter, luminescence, 24 h. Potency, µM (top dose mostly 9.22 µM), usual class: activators; note: nearly all actives have a fitted effect of over 60% in size
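Using Huh7 cells stably transfected with Rab9 promoter–luciferase, compounds were incubated 24 h at 37 °C, 5% CO2; luciferase luminescence was read 10 min after reagent addition.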
NPC1 prom act – NPC1 promoter activation; Huh7 NPC1 promoter luciferase reporter, 24 h; Potency, µM (doses to about 9.22 µM), actives largely listed as activators; 320,000 compounds, 2.4% hits; AID 485313; note: nearly all actives have a fitted effect of over 60% in size
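Luminescence from an NPC1 promoter-driven luciferase reporter in stably transfected Huh7 cells was measured after 24 h compound treatment at 37 °C, followed by 10 min ambient incubation with luciferase detection reagent.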
ELG1 genotoxic – genotoxicity induction in ELG1-luciferase HEK293T cells; HEK293T ELG1-luciferase reporter, luminescence, 16 h; Potency, µM (series often up to 46 µM), most hits filed as activators; 330,000 compounds, 1.3% hits; note: nearly all actives have a fitted effect of over 60% in size
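Screening used a luciferase reporter fused to human ELG1 in HEK293T cells. Luminescence was read on a CCD plate imager after 16 hr exposure and 30 min ONE-Glo incubation.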
SMN2 splice up – SMN2 splice variant enhancement | HEK293 SMN2-luciferase splicing reporter, luminescence, 30-36 h | Potency, µM (top dose mostly 46.1 µM), hits mostly activators | 210,000 compounds, 2.8% hits; note: nearly all actives have a fitted effect of over 55% in size
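HEK293 cells carry an SMN2 […]–luciferase reporter in which exon 7 inclusion puts luciferase in frame. Cells were plated 10-12 h before compound addition, then incubated 30-36 h at 37C. ONE-Glo luminescence was read; sodium butyrate at 4.5 mM final served as control.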
Hits are given with their value; [ ] = dose if it differs, or a comment. Calls come from the whole dose curve; as a rule, active = well fitted curve in the direction sought with a large enough effect; inconclusive = small, poorly fitted or top-dose-only effect, or another doubt; inactive = no such curve, though single readings can be large; an effect the other way counts as inactive or inconclusive.

Results for CCCCC(=O)Nc1ccc(NC(=O)c2ccccc2OC)cn1 ?
ELG1 repair inh: 18µM; FLuc modulator: inactive; Rab9 promoter act: inactive; NPC1 prom act: inactive; ELG1 genotoxic: inactive

Results for COC(=O)c1nnc(C(=O)N(C)Cc2ccccc2)c2[nH]c3ccccc3c12 ?
SMN2 splice up: inactive

Results for COc1ccc(-c2cc(C(=O)N3CCCC3)no2)cc1 ?
ELG1 repair inh: inconclusive; FLuc modulator: 1.2µM; Rab9 promoter act: 0.631µM; NPC1 prom act: 0.398µM; ELG1 genotoxic: 2.91µM

How did COC(=O)c1sccc1S(=O)(=O)N(CC(=O)Nc1c(C)cccc1C)c1ccc(C)c(C)c1 do in these assays?
FLuc modulator: inactive

What do the screens show for `c1cncc(-c2nc3ccccc3[nH]2)c1`?
ELG1 repair inh: inconclusive; FLuc modulator: inconclusive; Rab9 promoter act: inactive; NPC1 prom act: inactive; ELG1 genotoxic: inactive; SMN2 splice up: inactive

What do the screens show for `COc1ccc(COc2cc(-c3cccc(OC)c3)nc3ccc(NC(=O)c4cccnc4)cc23)cc1`?
ELG1 repair inh: 2.91µM; FLuc modulator: inactive; Rab9 promoter act: inactive; NPC1 prom act: inactive; ELG1 genotoxic: inactive; SMN2 splice up: inactive

What do the screens show for `Cc1c(C(=O)N(C)C)sc2c1c(=O)n(-c1ccc(Cl)c(Cl)c1)c(=O)n2Cc1ccc(F)cc1`?
FLuc modulator: inactive

What do the screens show for `Cc1oc2ncn(CC(C)C)c(=O)c2c1C(=O)NCc1cccc(Cl)c1`?
FLuc modulator: inactive

Results for Cc1nc(NC(=O)/C=C/c2ccccc2)sc1C(=O)N1CCCCC1 ?
ELG1 repair inh: inactive; FLuc modulator: inconclusive; Rab9 promoter act: inactive; NPC1 prom act: inactive; ELG1 genotoxic: inactive; SMN2 splice up: inactive

Results for Cc1nn2c(N)c(C#N)cnc2c1-c1ccccc1 ?
ELG1 repair inh: inconclusive; FLuc modulator: inconclusive; Rab9 promoter act: inactive; NPC1 prom act: inactive; ELG1 genotoxic: inconclusive; SMN2 splice up: inactive

What do the screens show for `O=Cc1cnc(N2CCCCC2)s1`?
ELG1 repair inh: inactive; FLuc modulator: inactive; Rab9 promoter act: inactive; NPC1 prom act: inactive; ELG1 genotoxic: inactive; SMN2 splice up: inactive

How did COc1ccc(OC)c(CNC(=O)c2cnc3c(C)cccn3c2=O)c1 do in these assays?
FLuc modulator: inactive

Results for Cc1ccc(NC(=O)CSc2nnc(-c3ccc([N+](=O)[O-])cc3)o2)c(C)c1 ?
FLuc modulator: inactive

What do the screens show for `Cc1ccc(NC(=O)c2ccc([N+](=O)[O-])s2)cc1S(=O)(=O)N1CCOCC1`?
ELG1 repair inh: 6.51µM; ELG1 genotoxic: inactive

How did Nc1c(-c2ccccn2)cnn1-c1nc(-c2ccc(F)cc2)cs1 do in these assays?
ELG1 repair inh: inactive; FLuc modulator: 9.53µM; Rab9 promoter act: inactive; NPC1 prom act: inactive; ELG1 genotoxic: inactive; SMN2 splice up: inactive

Results for O=C(/C=C/c1ccco1)Nc1ccc(-c2nc3ccccc3[nH]2)cc1 ?
ELG1 repair inh: inconclusive; FLuc modulator: inactive; Rab9 promoter act: inactive; NPC1 prom act: inactive; ELG1 genotoxic: inactive; SMN2 splice up: 3.55µM

How did Cc1nn(C)c(C(=O)Nc2ccc3c(c2)OCO3)c1[N+](=O)[O-] do in these assays?
ELG1 repair inh: inconclusive; FLuc modulator: inconclusive; Rab9 promoter act: inactive; NPC1 prom act: inactive; ELG1 genotoxic: inactive

Results for O=C(Nc1ccc(N2CCOCC2)cc1)c1ccc([N+](=O)[O-])cc1 ?
ELG1 repair inh: inconclusive; FLuc modulator: inactive; Rab9 promoter act: inactive; NPC1 prom act: inactive; ELG1 genotoxic: inactive; SMN2 splice up: inactive

What do the screens show for `COc1ccc(-c2cc(C(=O)Nc3cc(Cl)ccc3O)no2)cc1`?
ELG1 repair inh: inconclusive; FLuc modulator: inconclusive; Rab9 promoter act: inconclusive; NPC1 prom act: 3.5µM; ELG1 genotoxic: 16µM

How did COc1ccc(/C=N/NC(=O)Nc2nonc2N)cc1 do in these assays?
ELG1 repair inh: inconclusive; FLuc modulator: inconclusive; Rab9 promoter act: inactive; NPC1 prom act: inactive; ELG1 genotoxic: inconclusive; SMN2 splice up: 10µM

How did O=C(Nc1ccc(NC(=O)c2cccs2)cc1Cl)c1ccco1 do in these assays?
ELG1 repair inh: inconclusive; FLuc modulator: inactive; Rab9 promoter act: inconclusive; NPC1 prom act: inconclusive; ELG1 genotoxic: inconclusive

Results for O=C(CSc1n[nH]c(=O)n1Cc1ccco1)c1ccc2c(c1)OCCO2 ?
ELG1 repair inh: inactive; FLuc modulator: 15.1µM; Rab9 promoter act: inconclusive; NPC1 prom act: inactive; ELG1 genotoxic: inconclusive

What do the screens show for `CCN(CC)C(=O)c1sc2c(c1C)c(=O)n(-c1ccc(Cl)c(Cl)c1)c(=O)n2Cc1cc(=O)n2ccccc2n1`?
FLuc modulator: inactive

What do the screens show for `CC(C)(C)c1cccc(OCCCSc2ncccn2)c1`?
ELG1 repair inh: inconclusive; FLuc modulator: inconclusive; Rab9 promoter act: inactive; NPC1 prom act: inactive; ELG1 genotoxic: inactive; SMN2 splice up: inactive

Results for C/C(Cl)=C\Cn1c(O)c(N=NC(N)=S)c2cc(Br)ccc21 ?
ELG1 repair inh: inactive; FLuc modulator: inactive; Rab9 promoter act: inactive; NPC1 prom act: inactive; ELG1 genotoxic: inactive

How did O=C(O)c1cccc(Cn2c(Cl)c(/C=N/NC(=O)c3ccccc3Cl)sc2=O)c1 do in these assays?
ELG1 repair inh: inactive; FLuc modulator: inactive; Rab9 promoter act: inactive; NPC1 prom act: inactive; ELG1 genotoxic: inactive; SMN2 splice up: inactive

What do the screens show for `CC(C)(C)c1ccc(OCC(=O)N/N=C/c2ccc(N3CCOCC3)cc2)cc1`?
ELG1 repair inh: inactive; FLuc modulator: 5.4µM; Rab9 promoter act: inactive; NPC1 prom act: inactive; ELG1 genotoxic: inactive; SMN2 splice up: inactive

What do the screens show for `O=C(Nc1ccc(N2CCOCC2)cc1)c1cnccn1`?
ELG1 repair inh: inconclusive; FLuc modulator: 1.9µM; Rab9 promoter act: 0.316µM; NPC1 prom act: inconclusive; ELG1 genotoxic: inconclusive

Results for COc1cc(C)ccc1OCc1cc(C(=O)NCCN2CCOCC2)no1 ?
ELG1 repair inh: inconclusive; FLuc modulator: 11µM; Rab9 promoter act: 4µM; NPC1 prom act: 2.2µM; ELG1 genotoxic: inconclusive

Assay outcomes (PubChem)
